Source: article PMC7862700, “An all-to-all approach to the identification of sequence-specific readers for epigenetic DNA modifications on cytosine”

Columns and labels:
Experiment in all cases: DAPPL (digital affinity profiling via proximity ligation, sequencing); 10 mM Tris-HCl pH 7.5, 50 mM NaCl, 1 mM DTT, 4% glycerol, room temperature, 30 min; GST-TFs on glutathione beads, 16-mer random dsDNA library, 0.1% formaldehyde crosslink after washing; high values mean tight binding
FEV = biological target: T1, FEV (Homo sapiens, UniProt Q99581 1-238); conditions: protein: recombinant; tags: N-terminal GST; dsDNA, one strand shown
T1 sequence: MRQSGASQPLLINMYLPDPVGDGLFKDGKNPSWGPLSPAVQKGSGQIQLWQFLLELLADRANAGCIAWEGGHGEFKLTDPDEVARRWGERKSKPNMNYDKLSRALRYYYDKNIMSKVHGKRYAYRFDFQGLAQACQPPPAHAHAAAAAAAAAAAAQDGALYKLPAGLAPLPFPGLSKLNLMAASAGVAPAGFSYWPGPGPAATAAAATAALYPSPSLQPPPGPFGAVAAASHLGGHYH
In short: (§1)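 In yeast, human transcription factors were expressed with a GST fusion, then pulled down on glutathione beads and given DNA barcodes. Pooled with a tag-only sample, they were exposed to 200 nmole of a 16-mer random double-stranded DNA library (Tris/NaCl/DTT/glycerol buffer, room temperature, 30 min), washed, crosslinked with 0.1% formaldehyde, proximity-ligated using BsaI/T4 ligase for 1 h at 37 °C, PCR-amplified and read on an Illumina NextSeq500. Each hexamer's frequency of reads for a factor, divided by the matching frequency for the tag-only sample, gives the binding signal.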

ETV5 = ETV5 (Homo sapiens, UniProt P41161 1-510); conditions: protein: recombinant; tags: N-terminal GST; dsDNA, one strand shown
Sequence of ETV5 (P41161 whole entry): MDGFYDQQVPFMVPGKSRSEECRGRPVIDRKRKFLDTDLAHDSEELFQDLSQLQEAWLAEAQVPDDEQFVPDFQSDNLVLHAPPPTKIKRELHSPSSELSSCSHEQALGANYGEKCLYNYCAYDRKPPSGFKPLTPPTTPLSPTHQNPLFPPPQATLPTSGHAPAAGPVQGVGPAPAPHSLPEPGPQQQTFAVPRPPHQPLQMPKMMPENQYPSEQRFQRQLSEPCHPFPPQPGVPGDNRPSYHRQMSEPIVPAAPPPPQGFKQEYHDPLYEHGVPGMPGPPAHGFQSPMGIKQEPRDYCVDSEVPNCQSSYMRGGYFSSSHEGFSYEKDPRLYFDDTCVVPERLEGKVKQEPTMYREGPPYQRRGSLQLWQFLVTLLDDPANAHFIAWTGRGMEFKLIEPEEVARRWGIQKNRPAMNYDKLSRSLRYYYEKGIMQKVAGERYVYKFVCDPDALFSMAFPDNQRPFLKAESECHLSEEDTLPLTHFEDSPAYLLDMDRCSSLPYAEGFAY
In short: as §1

HSF1 = HSF1 (Homo sapiens, UniProt Q00613 1-529); conditions: protein: recombinant; tags: N-terminal GST; chain copies: 3; dsDNA, one strand shown
Sequence of HSF1 (Q00613 whole entry): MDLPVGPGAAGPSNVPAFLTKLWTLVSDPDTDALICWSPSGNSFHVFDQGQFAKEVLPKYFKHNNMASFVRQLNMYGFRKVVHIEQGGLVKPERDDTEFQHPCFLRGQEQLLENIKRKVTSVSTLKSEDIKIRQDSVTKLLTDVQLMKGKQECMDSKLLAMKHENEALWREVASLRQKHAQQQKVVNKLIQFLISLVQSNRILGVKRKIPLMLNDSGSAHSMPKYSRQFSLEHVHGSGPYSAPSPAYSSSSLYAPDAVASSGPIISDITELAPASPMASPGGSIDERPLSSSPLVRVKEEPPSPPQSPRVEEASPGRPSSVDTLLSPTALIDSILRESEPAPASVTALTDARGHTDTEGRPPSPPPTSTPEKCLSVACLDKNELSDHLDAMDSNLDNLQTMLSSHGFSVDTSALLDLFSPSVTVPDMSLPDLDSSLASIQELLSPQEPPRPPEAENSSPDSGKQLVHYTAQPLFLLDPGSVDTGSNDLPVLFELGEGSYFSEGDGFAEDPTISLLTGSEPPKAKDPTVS
In short: as §1

SPIC = biological target: T2, SPIC (Homo sapiens, UniProt Q8N5J4 1-248); conditions: protein: recombinant; tags: N-terminal GST; dsDNA, one strand shown
T2 sequence: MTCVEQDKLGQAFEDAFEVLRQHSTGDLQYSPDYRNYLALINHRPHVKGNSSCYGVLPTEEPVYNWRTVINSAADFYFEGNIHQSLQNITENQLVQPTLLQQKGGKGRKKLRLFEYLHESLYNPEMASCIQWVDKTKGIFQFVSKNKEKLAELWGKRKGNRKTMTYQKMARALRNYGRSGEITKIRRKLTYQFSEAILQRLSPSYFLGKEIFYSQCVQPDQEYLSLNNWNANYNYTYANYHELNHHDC
In short: as §1

ELF4 = ELF4 (Homo sapiens, UniProt Q99607 1-663); conditions: protein: recombinant; tags: N-terminal GST; dsDNA, one strand shown
Sequence of ELF4 (Q99607 whole entry): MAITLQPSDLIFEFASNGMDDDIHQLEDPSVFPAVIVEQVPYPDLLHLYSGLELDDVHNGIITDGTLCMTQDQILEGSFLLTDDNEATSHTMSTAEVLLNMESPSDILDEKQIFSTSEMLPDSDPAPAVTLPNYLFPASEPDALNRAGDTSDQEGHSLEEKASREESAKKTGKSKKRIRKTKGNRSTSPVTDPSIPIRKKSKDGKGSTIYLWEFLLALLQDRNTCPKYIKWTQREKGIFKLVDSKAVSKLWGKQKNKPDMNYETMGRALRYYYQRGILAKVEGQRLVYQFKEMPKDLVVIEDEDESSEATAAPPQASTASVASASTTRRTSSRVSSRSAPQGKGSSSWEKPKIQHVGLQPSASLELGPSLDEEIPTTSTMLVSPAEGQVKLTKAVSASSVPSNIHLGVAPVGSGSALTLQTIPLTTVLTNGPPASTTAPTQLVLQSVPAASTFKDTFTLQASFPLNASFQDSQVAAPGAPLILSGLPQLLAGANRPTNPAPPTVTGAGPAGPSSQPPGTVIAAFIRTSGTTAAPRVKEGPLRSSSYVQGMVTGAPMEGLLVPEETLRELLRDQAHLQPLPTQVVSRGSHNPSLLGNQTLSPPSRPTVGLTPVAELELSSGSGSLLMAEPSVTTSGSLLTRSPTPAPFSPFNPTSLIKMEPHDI
In short: as §1

ELK4 = biological target: T3, ELK4 (Homo sapiens, UniProt P28324-2 1-405); conditions: protein: recombinant; tags: N-terminal GST; dsDNA, one strand shown
T3 sequence: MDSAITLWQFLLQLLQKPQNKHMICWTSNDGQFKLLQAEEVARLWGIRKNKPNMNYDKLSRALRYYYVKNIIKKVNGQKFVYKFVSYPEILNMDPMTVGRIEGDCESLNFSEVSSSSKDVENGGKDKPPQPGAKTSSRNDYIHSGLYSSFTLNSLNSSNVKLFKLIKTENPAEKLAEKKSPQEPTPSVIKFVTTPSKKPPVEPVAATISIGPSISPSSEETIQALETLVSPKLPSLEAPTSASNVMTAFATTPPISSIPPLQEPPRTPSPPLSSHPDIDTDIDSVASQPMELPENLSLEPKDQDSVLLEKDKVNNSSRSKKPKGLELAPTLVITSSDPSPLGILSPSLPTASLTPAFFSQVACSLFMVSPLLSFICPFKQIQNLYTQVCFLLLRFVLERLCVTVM
In short: as §1

ETV2 = biological target: T4, ETV2 (Homo sapiens, UniProt O00321 1-342); conditions: protein: recombinant; tags: N-terminal GST; dsDNA, one strand shown
T4 sequence: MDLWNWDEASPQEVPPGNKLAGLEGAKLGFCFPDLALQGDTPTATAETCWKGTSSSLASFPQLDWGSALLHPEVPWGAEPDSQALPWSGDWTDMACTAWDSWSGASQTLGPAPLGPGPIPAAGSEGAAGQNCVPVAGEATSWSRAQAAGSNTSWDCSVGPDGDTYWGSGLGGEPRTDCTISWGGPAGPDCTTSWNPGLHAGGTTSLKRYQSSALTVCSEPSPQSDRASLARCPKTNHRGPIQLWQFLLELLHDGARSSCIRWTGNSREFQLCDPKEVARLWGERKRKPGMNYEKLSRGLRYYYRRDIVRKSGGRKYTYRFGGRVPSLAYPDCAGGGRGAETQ
In short: as §1

ELF3 = biological target: T5, ELF3 (Homo sapiens, UniProt P78545 1-371); conditions: protein: recombinant; tags: N-terminal GST; dsDNA, one strand shown
T5 sequence: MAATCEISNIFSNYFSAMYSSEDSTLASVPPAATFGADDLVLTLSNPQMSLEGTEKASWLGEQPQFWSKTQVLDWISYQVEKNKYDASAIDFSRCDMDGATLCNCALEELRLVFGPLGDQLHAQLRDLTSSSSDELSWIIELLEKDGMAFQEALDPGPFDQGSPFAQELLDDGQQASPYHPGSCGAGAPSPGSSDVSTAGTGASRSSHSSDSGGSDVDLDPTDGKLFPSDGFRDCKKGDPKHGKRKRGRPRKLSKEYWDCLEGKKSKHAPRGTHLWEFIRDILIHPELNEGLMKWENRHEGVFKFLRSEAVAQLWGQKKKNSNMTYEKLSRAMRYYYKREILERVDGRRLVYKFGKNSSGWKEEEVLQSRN
In short: as §1

CRX = CRX (Homo sapiens, UniProt O43186 1-299); conditions: protein: recombinant; tags: N-terminal GST; dsDNA, one strand shown
Sequence of CRX (O43186 whole entry): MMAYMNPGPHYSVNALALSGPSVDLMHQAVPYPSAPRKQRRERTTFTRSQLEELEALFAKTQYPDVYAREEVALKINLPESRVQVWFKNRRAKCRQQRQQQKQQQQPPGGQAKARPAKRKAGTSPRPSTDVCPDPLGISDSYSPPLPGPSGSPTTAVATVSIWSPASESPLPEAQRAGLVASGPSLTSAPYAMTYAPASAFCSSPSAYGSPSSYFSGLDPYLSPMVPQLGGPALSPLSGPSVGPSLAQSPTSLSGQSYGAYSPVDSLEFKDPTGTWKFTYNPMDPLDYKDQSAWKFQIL
In short: as §1

ETV1 = ETV1 (Homo sapiens, UniProt P50549 1-477); conditions: protein: recombinant; tags: N-terminal GST; dsDNA, one strand shown
Sequence of ETV1 (P50549 whole entry): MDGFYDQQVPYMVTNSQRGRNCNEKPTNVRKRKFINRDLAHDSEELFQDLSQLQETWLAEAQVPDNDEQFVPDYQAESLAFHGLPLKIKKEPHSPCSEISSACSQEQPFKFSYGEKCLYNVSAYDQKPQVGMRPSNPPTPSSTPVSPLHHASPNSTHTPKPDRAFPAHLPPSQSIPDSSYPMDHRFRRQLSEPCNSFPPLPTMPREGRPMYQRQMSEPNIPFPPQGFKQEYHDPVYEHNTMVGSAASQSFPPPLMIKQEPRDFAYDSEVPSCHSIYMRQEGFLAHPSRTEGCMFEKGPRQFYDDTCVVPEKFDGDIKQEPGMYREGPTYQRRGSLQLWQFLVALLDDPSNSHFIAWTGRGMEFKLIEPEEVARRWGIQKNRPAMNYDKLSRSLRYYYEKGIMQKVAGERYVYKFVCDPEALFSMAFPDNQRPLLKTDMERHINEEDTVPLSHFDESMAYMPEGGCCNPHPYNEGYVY
In short: as §1

ERF = biological target: T6, ERF (Homo sapiens, UniProt P50548 1-548); conditions: protein: recombinant; tags: N-terminal GST; dsDNA, one strand shown
T6 sequence: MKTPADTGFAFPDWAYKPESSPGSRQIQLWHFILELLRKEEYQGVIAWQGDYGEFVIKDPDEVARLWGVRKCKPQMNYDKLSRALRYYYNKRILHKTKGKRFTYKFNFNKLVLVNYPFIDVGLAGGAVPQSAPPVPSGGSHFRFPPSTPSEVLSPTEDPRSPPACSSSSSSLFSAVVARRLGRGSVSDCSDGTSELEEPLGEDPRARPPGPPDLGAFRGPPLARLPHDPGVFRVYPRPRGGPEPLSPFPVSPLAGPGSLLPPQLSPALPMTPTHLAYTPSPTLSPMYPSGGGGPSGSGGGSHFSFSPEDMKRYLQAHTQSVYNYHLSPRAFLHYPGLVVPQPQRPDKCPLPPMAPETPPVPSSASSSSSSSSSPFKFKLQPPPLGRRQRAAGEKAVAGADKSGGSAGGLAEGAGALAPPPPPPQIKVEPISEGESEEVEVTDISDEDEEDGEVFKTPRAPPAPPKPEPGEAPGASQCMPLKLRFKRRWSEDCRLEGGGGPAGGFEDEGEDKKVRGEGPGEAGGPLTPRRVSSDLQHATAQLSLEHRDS
In short: as §1

ETV3L = biological target: T7, ETV3L (Homo sapiens, UniProt Q6ZN32 1-361); conditions: protein: recombinant; tags: N-terminal GST; dsDNA, one strand shown
T7 sequence: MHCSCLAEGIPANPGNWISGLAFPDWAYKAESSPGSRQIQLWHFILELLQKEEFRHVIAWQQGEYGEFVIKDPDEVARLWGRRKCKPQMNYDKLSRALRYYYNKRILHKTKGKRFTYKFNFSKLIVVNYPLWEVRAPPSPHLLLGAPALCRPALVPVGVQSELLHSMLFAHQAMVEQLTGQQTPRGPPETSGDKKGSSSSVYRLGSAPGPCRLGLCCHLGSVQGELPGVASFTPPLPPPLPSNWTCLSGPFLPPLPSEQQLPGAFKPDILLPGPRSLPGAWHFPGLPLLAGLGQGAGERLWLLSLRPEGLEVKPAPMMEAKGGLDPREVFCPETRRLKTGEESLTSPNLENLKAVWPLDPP
In short: as §1

ETS2 = biological target: T8, ETS2 (Homo sapiens, UniProt P15036 1-469); conditions: protein: recombinant; tags: N-terminal GST; dsDNA, one strand shown
T8 sequence: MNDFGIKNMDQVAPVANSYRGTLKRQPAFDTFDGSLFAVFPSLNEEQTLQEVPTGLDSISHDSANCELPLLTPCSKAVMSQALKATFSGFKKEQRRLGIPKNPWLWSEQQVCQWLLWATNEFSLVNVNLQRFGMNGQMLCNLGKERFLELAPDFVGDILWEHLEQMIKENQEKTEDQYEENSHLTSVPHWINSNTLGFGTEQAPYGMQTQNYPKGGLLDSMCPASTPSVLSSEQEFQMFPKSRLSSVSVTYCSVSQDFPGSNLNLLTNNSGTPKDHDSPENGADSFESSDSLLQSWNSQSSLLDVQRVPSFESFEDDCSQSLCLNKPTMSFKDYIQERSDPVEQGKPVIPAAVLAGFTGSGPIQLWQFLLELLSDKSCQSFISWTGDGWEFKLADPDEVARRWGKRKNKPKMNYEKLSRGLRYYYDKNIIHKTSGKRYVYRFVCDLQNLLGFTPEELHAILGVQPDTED
In short: as §1

SPDEF = biological target: T9, SPDEF (Homo sapiens, UniProt O95238 1-335); conditions: protein: recombinant; tags: N-terminal GST; dsDNA, one strand shown
T9 sequence: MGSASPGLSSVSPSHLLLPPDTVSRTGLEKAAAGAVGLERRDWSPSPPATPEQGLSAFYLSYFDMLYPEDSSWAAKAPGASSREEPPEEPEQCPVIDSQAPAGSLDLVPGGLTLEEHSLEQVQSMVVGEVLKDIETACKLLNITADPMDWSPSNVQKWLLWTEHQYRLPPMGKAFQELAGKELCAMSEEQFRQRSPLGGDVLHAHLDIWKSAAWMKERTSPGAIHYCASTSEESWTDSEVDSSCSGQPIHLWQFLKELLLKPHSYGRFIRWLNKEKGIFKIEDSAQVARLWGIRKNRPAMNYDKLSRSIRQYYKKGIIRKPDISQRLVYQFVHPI
In short: as §1

ETV7 = biological target: T10, ETV7 (Homo sapiens, UniProt Q9Y603 1-341); conditions: protein: recombinant; tags: N-terminal GST; dsDNA, one strand shown
T10 sequence: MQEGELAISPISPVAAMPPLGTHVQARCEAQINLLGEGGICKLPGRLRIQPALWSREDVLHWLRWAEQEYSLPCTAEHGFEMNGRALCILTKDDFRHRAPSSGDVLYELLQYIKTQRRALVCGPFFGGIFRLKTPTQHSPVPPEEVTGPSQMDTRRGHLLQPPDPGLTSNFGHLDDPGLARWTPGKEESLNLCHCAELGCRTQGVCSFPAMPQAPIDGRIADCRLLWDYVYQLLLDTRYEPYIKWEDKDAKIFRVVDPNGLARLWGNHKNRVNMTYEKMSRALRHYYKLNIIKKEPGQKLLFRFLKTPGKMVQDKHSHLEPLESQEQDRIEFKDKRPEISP
In short: as §1

ELF5 = biological target: T11, ELF5 (Homo sapiens, UniProt Q9UKW6-2 1-255); conditions: protein: recombinant; tags: N-terminal GST; dsDNA, one strand shown
T11 sequence: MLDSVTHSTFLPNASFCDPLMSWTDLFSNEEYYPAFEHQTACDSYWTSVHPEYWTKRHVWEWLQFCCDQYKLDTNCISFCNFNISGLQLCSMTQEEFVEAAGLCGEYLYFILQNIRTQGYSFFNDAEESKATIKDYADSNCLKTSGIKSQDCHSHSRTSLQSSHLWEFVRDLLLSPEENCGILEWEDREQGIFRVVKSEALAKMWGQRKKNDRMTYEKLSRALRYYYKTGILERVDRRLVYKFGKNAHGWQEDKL
In short: as §1

ETV3 = biological target: T12, ETV3 (Homo sapiens, UniProt P41162-2 1-143); conditions: protein: recombinant; tags: N-terminal GST; dsDNA, one strand shown
T12 sequence: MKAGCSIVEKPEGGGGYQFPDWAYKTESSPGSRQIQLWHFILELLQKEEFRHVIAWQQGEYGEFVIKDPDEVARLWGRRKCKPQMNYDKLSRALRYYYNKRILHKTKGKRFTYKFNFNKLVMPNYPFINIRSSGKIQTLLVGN
In short: as §1

ETV6 = ETV6 (Homo sapiens, UniProt P41212 1-452); conditions: protein: recombinant; tags: N-terminal GST; dsDNA, one strand shown
Sequence of ETV6 (P41212 whole entry): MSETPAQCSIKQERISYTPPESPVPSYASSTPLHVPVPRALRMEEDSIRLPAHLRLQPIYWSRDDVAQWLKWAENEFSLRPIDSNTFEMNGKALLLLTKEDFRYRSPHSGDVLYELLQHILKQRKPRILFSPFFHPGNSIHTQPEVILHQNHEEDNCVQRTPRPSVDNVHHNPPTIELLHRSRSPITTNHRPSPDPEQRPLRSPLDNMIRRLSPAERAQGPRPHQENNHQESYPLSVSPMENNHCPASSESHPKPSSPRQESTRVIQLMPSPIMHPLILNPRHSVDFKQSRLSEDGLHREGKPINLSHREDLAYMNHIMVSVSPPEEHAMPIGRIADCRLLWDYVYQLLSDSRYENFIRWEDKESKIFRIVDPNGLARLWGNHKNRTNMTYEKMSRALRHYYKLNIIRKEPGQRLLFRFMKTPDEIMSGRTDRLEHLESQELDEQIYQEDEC
In short: as §1

CTTTTA
binding signal (FEV): 1.36 fold enrichment (6-mer frequency, TF over GST control) | binding signal (ETV5): 1.29 fold enrichment (6-mer frequency, TF over GST control) | binding signal (HSF1): 1.3 fold enrichment (6-mer frequency, TF over GST control) | binding signal (SPIC): 1.49 fold enrichment (6-mer frequency, TF over GST control) | binding signal (ELF4): 1.43 fold enrichment (6-mer frequency, TF over GST control) | binding signal (ELK4): 1.21 fold enrichment (6-mer frequency, TF over GST control) | binding signal (ETV2): 1.28 fold enrichment (6-mer frequency, TF over GST control) | binding signal (ELF3): 1.34 fold enrichment (6-mer frequency, TF over GST control) | binding signal (CRX): 1.61 fold enrichment (6-mer frequency, TF over GST control) | binding signal (ETV1): 1.41 fold enrichment (6-mer frequency, TF over GST control) | binding signal (ERF): 1.39 fold enrichment (6-mer frequency, TF over GST control) | binding signal (ETV3L): 1.42 fold enrichment (6-mer frequency, TF over GST control) | binding signal (ETS2): 1.32 fold enrichment (6-mer frequency, TF over GST control) | binding signal (SPDEF): 1.18 fold enrichment (6-mer frequency, TF over GST control) | binding signal (ETV7): 1.42 fold enrichment (6-mer frequency, TF over GST control) | binding signal (ELF5): 1.21 fold enrichment (6-mer frequency, TF over GST control) | binding signal (ETV3): 1.4 fold enrichment (6-mer frequency, TF over GST control) | binding signal (ETV6): 1.31 fold enrichment (6-mer frequency, TF over GST control)
